Measured values published in PubChem BioAssay (NCATS).
Values without a mark were called inactive. Records with an inconclusive call do not appear. A call without a number means that no potency is given here. The source holds several records for some structures; these can differ, active in one and inactive in another. Calls of active or inactive are those of the source. Unless noted, the call rests on the fitted dose curve; in most records, active means well fitted curve in the direction sought with a large enough effect; inconclusive means small, poorly fitted or top-dose-only effect, or another doubt; inactive means no such curve, though single readings can be large; an effect the other way counts as inactive or inconclusive.

Experiments:
[1] = S16 Schwann cell viability assay (CellTiter-Glo assay) (AID 624031); conditions: S16 rat Schwann cells viability, 24 h; series mostly up to 57.5 µM;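 further: native untransfected S16 rat Schwann cells; nearly all actives have a fitted effect of over 70% in size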
In short: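 Counter-screen for cytotoxicity: parental S16 rat Schwann cells lacking the PMP22 reporters, treated 24 h with compound, viability from cellular ATP by CellTiter-Glo luminescence, normalized to DMSO (0%) and no-cell wells.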

[2] = S16 Schwann cell PMP22 intronic element firefly luciferase assay (AID 624032); conditions: S16 rat Schwann cells, PMP22 element FLuc, 24 h; series mostly up to 57.5 µM; further: nearly all actives have a fitted effect of over 30% in size; further: potency means the concentration at half of the fitted maximal effect
In short: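 Luciferase reporter of PMP22 intronic-element expression in stably transfected S16 rat Schwann cells, read by ONE-Glo luminescence after 24 h compound exposure at 37 C. Activity scaled between DMSO (0%) and positive-control PTC124; concentration-effect curves quality-classified.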

[3] = S16 Schwann cell PMP22 intronic element beta-lactamase assay (AID 624044; calls by dose curve; further: nearly all actives have a fitted effect of over 15% in size); conditions: S16 rat Schwann cells, PMP22 element beta-lactamase FRET, 24 h
In short: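 Rat S16 Schwann cells with beta-Lac driven by a PMP22 intronic element, compound-treated 24 h at 37 °C. LiveBLAzer FRET B/G read: 460 nm normalized to potassium clavulanate vs DMSO; 535 nm FRET as viability; concentration-effect curves classified.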

W2 = test: qHTS profiling for inhibitors of Plasmodium falciparum proliferation (AID 504749); further: nearly all actives have a fitted effect of over 60% in size; further: potency means the concentration at half of the fitted maximal effect; conditions: P. falciparum in erythrocytes, SYBR Green DNA, 72 h; series mostly up to 28.7 µM
In short: (§1)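 Three-day growth assay of blood-stage parasites in erythrocytes (0.3% parasitemia, 2.5% hematocrit) at 37 C, 5% CO2, quantified by SYBR Green DNA staining after overnight detergent lysis.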

[4] = biological target: Ubiquitin carboxyl-terminal hydrolase 1 (Homo sapiens) (UniProt O94782); test: Inhibitors of USP1/UAF1: Pilot qHTS (AID 504865); conditions: purified USP1/UAF1, Ub-rhodamine cleavage fluorescence; series mostly up to 114 µM; further: nearly all actives have a fitted effect of over 35% in size; further: potency means the concentration at half of the fitted maximal effect
Sequence of Ubiquitin carboxyl-terminal hydrolase 1 (Homo sapiens) (O94782 whole entry, looked up): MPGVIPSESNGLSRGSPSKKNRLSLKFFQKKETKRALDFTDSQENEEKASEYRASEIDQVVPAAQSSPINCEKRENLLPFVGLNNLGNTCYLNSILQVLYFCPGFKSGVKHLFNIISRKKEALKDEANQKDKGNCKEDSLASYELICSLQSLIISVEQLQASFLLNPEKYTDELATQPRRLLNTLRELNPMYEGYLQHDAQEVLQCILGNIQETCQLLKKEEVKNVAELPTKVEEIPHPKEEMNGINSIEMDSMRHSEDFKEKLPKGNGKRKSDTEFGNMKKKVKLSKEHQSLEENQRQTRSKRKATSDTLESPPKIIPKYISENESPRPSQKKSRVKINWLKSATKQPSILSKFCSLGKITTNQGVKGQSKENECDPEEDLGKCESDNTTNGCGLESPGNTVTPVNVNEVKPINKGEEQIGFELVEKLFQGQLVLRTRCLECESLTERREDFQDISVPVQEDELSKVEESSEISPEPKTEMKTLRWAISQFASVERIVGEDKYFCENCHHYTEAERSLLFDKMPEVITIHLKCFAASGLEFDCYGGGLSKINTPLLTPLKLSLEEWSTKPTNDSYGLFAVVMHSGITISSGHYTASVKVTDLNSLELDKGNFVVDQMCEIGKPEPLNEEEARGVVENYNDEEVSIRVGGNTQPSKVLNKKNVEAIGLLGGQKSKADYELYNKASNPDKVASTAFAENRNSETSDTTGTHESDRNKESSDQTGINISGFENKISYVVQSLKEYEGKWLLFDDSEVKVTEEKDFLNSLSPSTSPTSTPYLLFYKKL
In short: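 Kinetic fluorescence assay: 1nM USP1/UAF1, 15 min compound preincubation, then 150nM Ub-Rho; 480/540 nm.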

DIV17 = test: qHTS profiling for inhibitors of Plasmodium falciparum proliferation (AID 504749); further: nearly all actives have a fitted effect of over 60% in size; further: potency means the concentration at half of the fitted maximal effect; conditions: P. falciparum in erythrocytes, SYBR Green DNA, 72 h; series mostly up to 28.7 µM
In short: as §1

[5] = biological target: Cytochrome P450 3A4 (Homo sapiens) (UniProt P08684); test: qHTS Assay for Inhibitors and Substrates of Cytochrome P450 3A4 (AID 884); conditions: recombinant CYP3A4, Luciferin-PPXE luminescence; series mostly up to 57.1 µM; further: nearly all actives have a fitted effect of over 50% in size
Sequence of Cytochrome P450 3A4 (Homo sapiens) (P08684 whole entry, looked up): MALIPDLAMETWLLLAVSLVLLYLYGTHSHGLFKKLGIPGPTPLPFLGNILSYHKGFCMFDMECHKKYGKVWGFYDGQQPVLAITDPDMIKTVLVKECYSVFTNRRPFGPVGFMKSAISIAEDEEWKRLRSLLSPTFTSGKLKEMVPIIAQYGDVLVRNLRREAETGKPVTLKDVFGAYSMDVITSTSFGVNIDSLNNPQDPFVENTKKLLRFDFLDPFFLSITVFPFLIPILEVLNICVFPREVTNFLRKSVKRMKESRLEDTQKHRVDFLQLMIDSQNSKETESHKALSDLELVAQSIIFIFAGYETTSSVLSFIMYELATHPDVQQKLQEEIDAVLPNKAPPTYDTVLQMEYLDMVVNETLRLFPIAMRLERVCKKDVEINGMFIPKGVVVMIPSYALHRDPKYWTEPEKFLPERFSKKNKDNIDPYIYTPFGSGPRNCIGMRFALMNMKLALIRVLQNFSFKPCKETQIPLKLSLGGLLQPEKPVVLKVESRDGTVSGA
In short: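 20 nM human CYP3A4 with 25 uM Luciferin-PPXE (at KM) in 200 mM KPO4, preincubated 10 min with compound; NADPH regeneration started a 60 min RT reaction. Luciferin detected by luminescence, normalized to 57 uM ketoconazole as full inhibition.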

[6] = Confirmation and Secondary Assay for Modulators of Hemoglobin Beta Chain Splicing at IVS2 654 locus (AID 910); conditions: HeLa EGFP-654 splicing reporter, GFP fluorescence, 48 h; series mostly up to 46.1 µM;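 further: HeLa cells stably carrying EGFP split by mutant beta-globin IVS2-654 intron; per-well total GFP intensity by laser scanning cytometry after 2-day treatment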
In short: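 Readout: per-well total peak green fluorescence (488 nm ex, 500–520 nm em) from objects 5–250 µm, reflecting correct splicing of an EGFP-654 reporter. Compounds were applied for 2 days at 37 °C to overnight-plated HeLa EGFP-654 cells; controls were DMSO and 500 nM IVS2-654 PNA.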

[7] = Confirmation and Secondary Assay for Modulators of Hemoglobin Beta Chain Splicing at IVS2 705 locus (AID 930); conditions: HeLa EGFP-705 splicing reporter, GFP fluorescence, 48 h; series mostly up to 46.1 µM;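 further: HeLa cells stably expressing the EGFP-705 splicing reporter; GFP fluorescence per well restored by corrected splicing of the IVS2-705 intron in EGFP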
In short: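 First, HeLa EGFP-705 cells are seeded at 500/well in Optimem with 2% FCS and left overnight. Next, compound or DMSO is added for 2 days. Finally wells are laser-scanned and total peak GFP intensity scored.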

[8] = ratio activity, negative = inhibition: at 38.3 µM (top of the series)

In the case of `CC1=C(c2ccc(NN=C(C#N)C#N)cc2)NNC(=O)C1`, the Potency [1] is reported as “inactive”, the Potency [2] is reported as “inactive” and the Potency [3, 8] is reported as “inactive”. The Potency (W2) was “inactive”.
In the case of `CC(C)(C)NC[C@H](O)CSc1nc(-c2ccc(C(N)=O)s2)cs1`, the Potency [4] is reported as “inactive”, the Potency [2] is reported as “inactive” and the Potency [3, 8] is reported as “inactive”. The Potency (W2) was “inactive”.
With `N#C/C(=C1/SCC(c2ccccc2Cl)S1)n1ccnc1` (configuration not stated) the Potency [4] was “inactive”, the Potency [1] was “inactive” and the Potency [2] was 11.4 µM (active). The Potency [3, 8] was “inactive”, the Potency (DIV17) was “inactive” and the Potency (W2) was “inactive”.
For `Cc1cc2nc3c(=O)[nH]c(=O)nc-3n(CC(O)C(O)C(O)COP(=O)(O)O)c2cc1C` (configuration not stated), the Potency [4] was 31.6 µM (active) and the Potency (DIV17) was “inactive”.
For `COc1ccc(C(=O)/C(Br)=C/C(=O)O)cc1`, the Potency [4] was “inactive”, the Potency [1] was “inactive” and the Potency [2] was 14.4 µM (active). For the same compound, the Potency [3, 8] was “inactive”.
With `CC1(C)O[C@@H]2C[C@H]3[C@@H]4CCC5=CC(=O)C=C[C@]5(C)[C@H]4C(O)C[C@]3(C)[C@]2(C(=O)CO)O1` (some centres not stated) the Potency [4] was “inactive”, the Potency [1] was “inactive” and the Potency [2] was “inactive”.
In the case of `C=C(CC[C@@H](C)[C@H]1CCC2[C@]1(C)CC[C@]13C[C@@]14CCC(OC(=O)/C=C/c1ccc(O)c(OC)c1)C(C)(C)[C@@H]4CC[C@@]23C)C(C)C` (some centres not stated), the Potency [4] is reported as “inactive”, the Potency [1] is reported as “inactive” and the Potency [2] is reported as “inactive”. For the same compound, the Potency (DIV17) was “inactive” and the Potency (W2) was “inactive”.
For `C/C(=C(/CCOC(=O)C(C)C)SS/C(CCOC(=O)C(C)C)=C(\C)N(C=O)Cc1cnc(C)nc1N)N(C=O)Cc1cnc(C)nc1N`, the Potency [4] was “inactive”, the Potency [3, 8] was “inactive” and the Potency (DIV17) was “inactive”. For the same compound, the Potency (W2) was “inactive”.
For `CNC1=CN(O)C(c2ccccc2)=c2cc(Cl)ccc2=N1`, the Potency [4] was “inactive”, the Potency [3, 8] was “inactive” and the Potency (DIV17) was 2.13 µM (active). The Potency (W2) was 1.2 µM (active).
With `CC1=C[C@@H](O)CC(C)(C)[C@@H]1/C=C/C(C)=C/C=C/C(C)=C/C=C/C=C(C)/C=C/C=C(C)/C=C/C1=C(C)C[C@H](O)CC1(C)C` the Potency [1] was “inactive”, the Potency [3, 8] was “inactive” and the Potency (W2) was 6.75 µM (active).
With `C[C@]12CC[C@@H]3c4ccc(O)cc4C[C@@H](CCCCCCCCCS(=O)CCCC(F)(F)C(F)(F)F)C3[C@@H]1CC[C@@H]2O` (some centres not stated) the Potency [1] was “inactive”, the Potency [3, 8] was “inactive” and the Potency (DIV17) was 4.78 µM (active). For the same compound, the Potency (W2) was 6.75 µM (active).
For `OCC(O)C(O)C(O)C(O)CO` (configuration not stated), the Potency [4] was “inactive”, the Potency [1] was “inactive” and the Potency [2] was “inactive”. The ratio activity, negative = inhibition ([3]; at 38.3 µM (top of the series)) was -3.36%, the ratio activity, negative = inhibition [3, 8] was 1.06% (active) and the Potency (DIV17) was “inactive”. For the same compound, the Potency (W2) was “inactive”.
For `Cc1c(C)c2c(c(C)c1O)CCC(C)(CCCC(C)CCCC(C)CCCC(C)C)O2` (configuration not stated), the Potency [5] was “inactive”, the Potency [6] was “inactive” and the Potency [7] was “inactive”. The Potency [1] was “inactive”, the Potency [2] was “inactive” and the Potency [3, 8] was “inactive”. For the same compound, the Potency (DIV17) was “inactive” and the Potency (W2) was “inactive”.
In the case of `CCC(C)C(N)C(=O)O` (configuration not stated), the Potency [4] is reported as “inactive”, the Potency [1] is reported as “inactive” and the Potency [2] is reported as “inactive”. For the same compound, the Potency (DIV17) was “inactive”.
In the case of `Cn1cc(C(=O)[C@@H]2CCc3[nH]cnc3C2)c2ccccc21`, the Potency [4] is reported as “inactive”, the Potency [2] is reported as “inactive” and the Potency [3, 8] is reported as “inactive”. For the same compound, the Potency (DIV17) was “inactive” and the Potency (W2) was “inactive”.
